Active and inactive are the calls of the source. Calls come from the whole dose curve; as a rule, active = well fitted curve in the direction sought with a large enough effect in the repeat runs; inconclusive = weak or mixed curves; inactive = flat fitted curve, though single readings scatter.
test: qHTS assay to test for compound auto fluorescence at 535 nm (green) in HepG2 cells (AID 720675); details: green autofluorescence 485/535 nm, 1 h; series mostly up to 91.3 µM; fluorescence, % of fluorescein control: at the top concentration
% is set by controls: 0 for no effect and ±100 for the full control effect.

Row | SMILES | outcome | fluorescence, % of fluorescein control
1 | O=C(O)c1cc(C(=O)O)cc(S(=O)(=O)O)c1 | inactive | 
2 | CC1CCC(C(C)C)C(O)C1 (centres undefined) | inactive | 
3 | CCCCCCCCC/C=C/CC1CC(=O)OC1=O (centres undefined) | inactive | 
4 | CCCCCC1=CCCC1=O | inactive | 
5 | O=C(O)c1ccccc1C(c1ccc(O)cc1)c1ccc(O)cc1 |  | 0.0634% (inactive)
6 | CCCCC(CC)COC(=O)CCCCC(=O)OCC(CC)CCCC (centres undefined) | inactive | 
7 | COCCCOc1ccnc(CS(=O)c2nc3ccccc3[nH]2)c1C (centres undefined) | inactive | 
8 | CCCCCC/C(C=O)=C\c1ccccc1 | inactive | 
9 | O=C(O)CCCC[C@@H]1SC[C@@H]2NC(=O)N[C@@H]21 | inactive | 
10 | C=C(C)C(=O)Nc1ccc(Cl)c(Cl)c1 | inactive | 
11 | Cc1cccnc1 | inactive | 
12 | CC[C@H](C)C(=O)O[C@H]1C[C@@H](C)C=C2C=C[C@H](C)[C@H](CC[C@@H]3C[C@@H](O)CC(=O)O3)[C@H]21 | inactive | 
13 | NNc1nncc2ccccc12 | inactive | 
14 | O=[N+]([O-])c1ccc(/C=C/c2ccc([N+](=O)[O-])cc2S(=O)(=O)O)c(S(=O)(=O)O)c1 | inactive | 
15 | CCCSc1ccc2nc(NC(=O)OC)[nH]c2c1 | inactive | 
16 | CC(=O)Nc1ccccc1 | inactive | 
17 | Cc1occc(=O)c1O | inactive | 
18 | CC1=CC(=O)NS(=O)(=O)O1 | inactive | 
19 | OCC(CO)(CBr)CBr | inactive | 
20 | CCCCCCCCCCCCOCCO |  | 0.144% (inactive)
21 | O=C(O)[C@H](O)[C@@H](O)[C@H](O)[C@H](O)CO | inactive | 
22 | COc1ccc(NC(C)=O)cc1N | inactive | 
23 | CCCCCOC(C)=O | inactive | 
24 | OC[C@H]1O[C@@](CO)(O[C@H]2O[C@H](CO)[C@@H](O)[C@H](O)[C@H]2O)[C@@H](O)[C@@H]1O | inactive | 

Reference: PubChem BioAssay (Tox21)
